# Reference: PubChem BioAssay AID772 (SRMLSC, 2007)
# The campaign covered roughly 3,300 compounds. About 20 (0.6%) were called active. The sample holds actives, similar compounds and a random draw of the others, so the mix is not that of the screen.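 Rule for the calls: active = growth inhibition above 90%, meaning viable cell count cut by more than 90% versus vehicle controls; inactive = growth inhibition below 90%.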
# Assay: HT29 colon tumor cell growth inhibition, primary screen, imaging, high content imaging, 72 h, CellTiter-Glo (AID 772);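 for condensed nuclei: condensed means nuclear area below control median minus 1.5 SD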
# Details: HCS imaging cell count, at 10 µM, stronger effect = higher value; for condensed nuclei: measured here: percent cells with condensed nuclei
# [1] = measured here: ATP CellTiter-Glo viability
Structure (SMILES),growth inhibition,growth inhibition [1] [%],condensed nuclei [%]
CC(=O)C1=C(O)C(=O)N(c2ccc(C(=O)O)cc2)C1c1ccccc1 (stereo unspecified),-93.1% (inactive),-74.7,4.2
COc1ccc(CNc2oc(COc3ccc(Cl)cc3)nc2C#N)cc1,59% (inactive),54.4,24.8
CCOc1cccc(-c2nnc3sc(-c4ccco4)nn23)c1,-51.8% (inactive),-46.9,2.36
CC1(C)CC(=O)C(C=NCC(O)c2ccccc2)=C(O)C1 (stereo unspecified),1.15% (inactive),-3.71,3.13
CCOC(=O)c1[nH]c2ccc(C)cc2c1N=CN(CC)CC,1.88% (inactive),-13,12.3
Cc1ccc(-n2c(=O)c3c4c(sc3n3c(C)nnc23)COC(C(C)C)C4)cc1 (stereo unspecified),-38% (inactive),-56.1,4.02
Oc1ccccc1-c1nc(NCCN2CCOCC2)c2ccccc2n1,30.6% (inactive),94,18.9
CC1(C)Cc2c(C#N)c(SCc3nc4ccccc4[nH]3)nc(N3CCOCC3)c2CO1,90.8% (active),83.4,5.26
Cc1cccn2c(=O)c3cc(C#N)c(=N)n(Cc4ccncc4)c3nc12,10.6% (inactive),-4.36,5.14
O=C1C(=O)N(CCN2CCOCC2)C(c2ccccn2)/C1=C(/O)c1ccc(F)cc1 (stereo unspecified),-59.2% (inactive),-29.6,3.57
CCCCC(=O)c1c(C)cc(C)[nH]c1=O,-16.9% (inactive),-46.2,1.27
CC(=O)c1cc(C#N)c(SCc2ccncc2)nc1C,26.3% (inactive),11,4.17
Cc1nc(Sc2cccn2C)c(C(F)(F)F)c(=O)[nH]1,26% (inactive),-42.6,1.74
CCN(CC)CC#CCOC(=O)C(O)(c1ccccc1)C1CCCCC1 (stereo unspecified),93.1% (active),92.7,18.4
CCOC(=O)c1sc(-n2[nH]c(C)cc2=O)nc1C,14.3% (inactive),-4.21,1.46
Cc1cc(=O)oc(C)c1C(=O)NCCC1=CCCCC1,26.9% (inactive),32.2,17.3
CCCSc1nc(C)c(CC(=O)O)c(=O)[nH]1,-32.6% (inactive),-21,3.23
C=CCn1cnc2c(c1=O)c1nc3ccccc3nc1n2-c1ccc(C)cc1,31.2% (inactive),-2.67,2.48
Cn1c(SCC(=O)NCc2ccccc2)nc2ccccc21,59.6% (inactive),2.57,4.29
Cc1[nH]c2ccc(F)cc2c(=O)c1SC(F)(F)C(F)C(F)(F)F (stereo unspecified),-7.36% (inactive),-57.2,1.61
CCOC(=O)CSc1nnc2n(Cc3ccccc3)c(=O)c3c4c(sc3n12)CCC4,17.8% (inactive),-5.86,16.9

Structure (SMILES),growth inhibition,growth inhibition [1] [%],condensed nuclei [%]
CCOC(=O)c1[nH]c2ccc(OC)cc2c1NC(=O)CCN1CCC(C)CC1,7.19% (inactive),8.59,9.76
CN1C(=O)N(c2ccccc2)C(Nc2nncs2)C1(C)C (stereo unspecified),-44.1% (inactive),-46.4,5.92
CCCCc1c(C)c2ccc(OCC(C)=O)cc2oc1=O,-30.8% (inactive),-58.8,2.85
CCCCSc1nc(N)c(C#N)c(-c2cccs2)c1C#N,95.4% (active),86.1,41.7
CCOc1cccc(-c2nn3c(-c4ccco4)nnc3s2)c1,19.2% (inactive),-9.06,6.05
COC(=O)c1[nH]c(C)c(/C(O)=C2\C(=O)C(=O)N(CCN3CCOCC3)C2c2cccnc2)c1C (stereo unspecified),-38.7% (inactive),-21.1,3.67
CC(C)CCNc1nc2c(cc1C#N)COC(C)(C)C2,12.7% (inactive),2.37,1.81
Cc1ccccc1C(=O)c1ccc2c(c1)n(C)c(=O)n2C,-2.53% (inactive),-7.19,3.03
CCCCOC(=O)c1ccc(NC(=O)CSc2nncn2C)cc1,11.7% (inactive),-49.6,2.84
CCN(CC)CCN1C(=O)C(=O)/C(=C(/O)c2c(C)[nH]c(C(=O)OC)c2C)C1c1cccc(OC)c1 (stereo unspecified),-109% (inactive),-54.7,4.61
CCC(=O)O[C@@H]1CC(=O)O[C@H](C)CC=CC=C[C@@H](O)[C@H](C)C[C@H](CC=O)[C@H](O[C@H]2O[C@H](C)[C@@H](O[C@H]3C[C@@](C)(O)[C@@H](OC(=O)CC)[C@H](C)O3)[C@H](N(C)C)[C@H]2O)[C@H]1OC,-45.9% (inactive),-13.7,2.22
CCOC(=O)CNS(=O)(=O)c1cc(-c2n[nH]c(=O)c3ccccc23)ccc1C,-38.6% (inactive),-21.1,6.33
O=C(CCC(=O)CCN1CCCCC1)CCN1CCCCC1,28.4% (inactive),14.4,16.4
CCOC(=O)c1c(C)n(C)c2ccc(OC)c(NC(=O)CCN3CCSCC3)c12,-24% (inactive),-19.5,1.98
O=C(O)C(Cc1c[nH]c2ccccc12)NS(=O)(=O)c1cccc2nsnc12 (stereo unspecified),9.77% (inactive),1.74,1.59
COc1cccc2c(=O)c(SC(F)(F)C(F)C(F)(F)F)c(C)[nH]c12 (stereo unspecified),94% (active),65.5,36.9
Clc1ccc2[nH]c3c(NCCCN4CCOCC4)ncnc3c2c1,88.5% (inactive),96.8,45.3
Cc1onc(-c2ccccc2Cl)c1C(=O)N1CCN(c2nc3ccccc3s2)CC1,55.9% (inactive),62.8,7.24
CO[C@H]1C[C@@H]2CC[C@@H](C)[C@@](O)(O2)C(=O)C(=O)N2CCCC[C@H]2C(=O)O[C@H]([C@H](C)C[C@@H]2CC[C@@H](O)[C@H](OC)C2)CC(=O)[C@H](C)C=C(C)[C@@H](O)[C@@H](OC)C(=O)[C@H](C)C[C@H](C)C=CC=CC=C1C,19.1% (inactive),-4.98,2.81
CCCCCC1CC(CC#CCN2CCOCC2)C(=O)O1 (stereo unspecified),-6.01% (inactive),-22.1,3.8
CCN(CC)Cc1cc(C(C)=O)ccc1OCC(C)C,-17.7% (inactive),-47.7,2.8
